Compounds with a hit are over-represented: about 2.3% of the library has one in this group of screens.
GLS inhibitor: glutaminase GLS (human) inhibition; O94925; GLS enzymatic activity, qHTS titration; Potency, µM (titrated, usually from 45.5 µM), without a hit: at the top dose activity change, negative = inhibition, hits mostly inhibitors; 410,000 tested, 0.21% active; AID 624170; also: % is scaled to controls: 0 for no effect and ±100 for the full control effect
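Read-out is an Amplex red fluorescence increase coupled through glutamate oxidase and HRP, measured before and after 30 min room-temperature incubation. hKGA is in 45 mM KH2PO4 (pH 8.2) with 0.02% Tween-20; glutamine added as 1mM solution.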
12-LOX inh: ALOX12 (human) lipoxygenase inhibition; AID 1671190; P18054; purified 12hLO, xylenol orange hydroperoxide absorbance; 580,000 tested, 1.1% active; Potency, µM (series often up to 108 µM), for inactives: at the top dose activity change, negative = inhibition, hits mostly inhibitors; also: % is scaled to controls: 0 for no effect and ±100 for the full control effect
Target sequence (P18054 whole entry, looked up): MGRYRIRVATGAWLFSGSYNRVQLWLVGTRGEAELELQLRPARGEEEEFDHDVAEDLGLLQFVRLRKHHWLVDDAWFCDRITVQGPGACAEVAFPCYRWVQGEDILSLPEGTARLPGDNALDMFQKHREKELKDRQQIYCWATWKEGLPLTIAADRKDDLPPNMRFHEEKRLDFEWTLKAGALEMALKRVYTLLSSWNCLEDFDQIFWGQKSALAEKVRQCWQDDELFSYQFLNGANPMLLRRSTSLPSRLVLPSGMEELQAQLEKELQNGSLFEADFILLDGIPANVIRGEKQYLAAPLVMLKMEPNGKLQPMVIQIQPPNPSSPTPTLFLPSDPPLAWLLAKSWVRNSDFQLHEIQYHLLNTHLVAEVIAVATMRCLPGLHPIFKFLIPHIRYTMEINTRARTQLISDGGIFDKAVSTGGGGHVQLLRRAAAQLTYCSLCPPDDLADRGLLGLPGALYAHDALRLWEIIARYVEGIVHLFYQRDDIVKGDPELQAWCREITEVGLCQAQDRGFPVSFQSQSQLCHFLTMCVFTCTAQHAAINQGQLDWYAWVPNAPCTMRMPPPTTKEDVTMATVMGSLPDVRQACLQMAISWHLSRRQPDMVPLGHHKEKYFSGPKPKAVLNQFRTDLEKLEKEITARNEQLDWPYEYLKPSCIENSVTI
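Purified human 12hLO at 150 nM in 25 mM Hepes, 0.01% Triton X-100, pH 7.0, preincubated 15 min at room temperature with compound. Reaction started with 40 uM arachidonic acid, 30 min at room temperature. Hydroperoxide measured by Fe-xylenol orange, 573/405 nm absorbance ratio.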
PTHR1 agonist: PTHR1 (human) receptor agonism. Potency, µM (highest dose often 115 µM), for the others: at the highest dose activation, most hits filed as activators. AID 743266. 410,000 tested, 0.075% active. HEK293 GP2 PTHR1 cells, GloSensor cAMP luminescence, 1 h. Q03431; also: nearly all actives have a fitted effect of over 55% in size
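HEK-293-derived GP2 cells expressing PTHR1 and a GloSensor cAMP reporter, 3,000/well, plated overnight, given luciferin plus IBMX (each 0.5 mM as added) for 1 h at 37 °C, then compound for 1 h at 37 °C. Luminescence was read after 15 min at room temperature.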
GLP1R inv ag: inverse agonists of human GLP-1 receptor; AID 624417; 410,000 tested, 1.6% active; Potency, µM (top dose mostly 38.3 µM), for the others: top-dose activity change, negative = inhibition, hits mostly inhibitors; P43220; HEK293 GLP-1R CRE-luciferase, luminescence, 24 h; GLP-1R form is constitutively active; also: % is scaled to controls: 0 for no effect and ±100 for the full control effect; nearly all actives have a fitted effect of over 55% in size
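Readout was luciferase luminescence, measured 12 min after detection reagent at room temperature. Beforehand, GLP-1R reporter HEK293 cells had sat 12 h, then received compounds for 24 hr at 37 deg C.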
GLP1R ag: GLP-1 receptor (human) agonism | HEK293 GLP-1R CRE-luciferase, luminescence, 4-6 h; cells express a hypersensitive GLP-1R form | 380,000 tested, 0.007% active | AID 624172 | Potency, µM (titrated, usually from 45.6 µM), inactives show top-dose activation, hits mostly activators; also: % of control where 0% means no effect
Glioma ERSR ind: ER stress response induction in glioma; U87-MG GRP78 promoter luciferase reporter, 16 h; Potency, µM, without a hit: top-dose activation, hits mostly activators; 420,000 tested, 0.02% active; AID 602332; also: series mostly up to about 76 µM; % of control where 0% means no effect; nearly all actives have a fitted effect of over 35% in size
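Stably transfected U87-MG glioma cells carrying a GRP78-based luciferase sensor; 16 h compound incubation. Luminescence end-point read 10 min after Bright-Glo addition at room temperature.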
The depositor's hits bear a star; i = inactive; ? = inconclusive; · = no result given; ! = not confirmed by another sample; [ ] = another dose, or the depositor's remark. Calls follow the shape of the dose curve; as a rule, active = well fitted curve in the direction sought with a large enough effect; inconclusive = small, poorly fitted or top-dose-only effect, or another doubt; inactive = no such curve, though single readings can be large; an effect the other way counts as inactive or inconclusive. Potency is read from the fitted curve at half-maximal effect.

SMILES | GLS inhibitor | 12-LOX inh | PTHR1 agonist | GLP1R inv ag | GLP1R ag | Glioma ERSR ind
O=C1C(I)=CC(=C(c2cc(I)c(O)c(I)c2)c2ccccc2C(=O)O)C=C1I | ? | 5.1µM* | · | · | -1% | 8%
CN1CCN(C(=O)COc2ccc3ccccc3c2)CC1 | -19% | 13% | 3% | 14% | 0% | 1%
COC(=O)C1=C(c2ccc(Cl)c(C(F)(F)F)c2)C[C@@H]2CC[C@H]1N2C(=O)N1CCC(O)(c2ccc(Cl)cc2)CC1 | -6% | -11% | i | 8.9µM* | -3% | 5%
Cc1cccc(N2C(=O)NC(=O)/C(=C\c3cc(C)n(-c4sc5c(c4C#N)CCCC5)c3C)C2=O)c1C | 0% | ? | -15% | 3.5µM* | 8% | 16%
COC1C(OC(=O)c2ccc(C)[nH]2)C(O)C(Oc2ccc3c(O)c(NC(=O)c4ccc(O)c(CC=C(C)C)c4)c(=O)oc3c2Cl)OC1(C)C (centres undefined) | ? | 40µM* | -52% | ? | -3% | 1%
CCOC(=O)[C@]12Cc3cc(OC)ccc3[C@H]1N(C1CCCCC1)C(=O)c1ccccc12 | 54% | -69% | -6% | 2.5µM* | -11% | ·
CC1=C(O)C(=O)C=C2C1=CC=C1C2(C)CCC2(C)C3CC(C)(C(=O)O)CCC3(C)CCC12C (centres undefined) | ? | 4.5µM* | i | ? | -14% | -14%
Cc1cc(N2CCNC[C@H]2C)ccc1N1CCN[C@H](C)C1 | · | 40µM* | · | · | · | ·
Cc1ccccc1-c1ccc2n(c1=O)C[C@H]1C[C@@H]2CN(C(=O)NC2CCCCC2)C1 | · | 100%[176 µM] | · | · | · | ·
O=C(C[C@@H]1CC[C@@H]2[C@H](COC[C@H](O)CN2Cc2cccc(C(F)(F)F)c2)O1)NCc1ccc(Cl)cc1 | · | ? | -53% | 10µM* | · | ·
Nc1nc(F)nc2c1ncn2[C@@H]1O[C@H](CO)[C@@H](O)[C@H]1O | 12% | -5% | i | 2µM* | 2% | -2%
c1ccc(-c2ccncc2)cc1 | 2% | 2% | -2% | -15% | 2% | -1%
N#CC(C#N)=Cc1ccc(O)c(O)c1 | 8% | 25µM*! | -41% | 23% | 15% | -1%
COc1cc(C2SCC(=O)Nc3[nH]ncc32)ccc1OCC(C)C (centres undefined) | · | -6% | · | · | · | ·
Cn1c(O)c(C(=Nc2ccccc2)SCc2ccc(Cl)cc2)c(=O)n(C)c1=O | 10% | 16µM* | -24% | ? | 4% | -5%
CCOc1ccc(-c2cc(C(=O)N3CCN(c4cccc(C(F)(F)F)c4)CC3)c3ccccc3n2)cc1 | 6% | 5% | i | ? | · | -3%
O=C1NC(=S)NC(=O)C1=Cc1ccc(Br)s1 | -7% | 16µM* | -48% | -25% | -1% | -13%
COC(=O)C1=C(c2cc3ccccc3s2)C[C@@H]2CC[C@H]1N2C(=O)NC1CC1 | 7% | 14% | i | -30% | -5% | -2%
NS(=O)(=O)c1ccc(-c2ccc(C=C3C(=O)NC(=O)NC3=O)o2)cc1 | 35% | 0% | -15% | 8% | 17% | -2%
CC12CCC3C(CCC4(O)CC(O)CCC34C=O)C1(O)CCC2C1=CC(=O)OC1 (centres undefined) | 2% | -3% | -8% | ? | -6% | -11%
CN1Cc2cnnn2-c2ccccc2C1C#N (centres undefined) | -2% | -20% | -14% | ? | -2% | 1%
CCn1ccnc1CN1CCCC(C(=O)c2cc(Cl)ccc2OC)C1 (centres undefined) | 4% | -3% | -85% | 10µM* | 6% | -3%
COC(=O)C1=C(c2ccc(-c3ccccc3)c(F)c2)C[C@@H]2CC[C@H]1N2C(=O)NCc1cc(C)oc1C(F)(F)F | -15% | ? | i | 3.5µM* | -7% | -4%
CN1CCN2C(=O)N(C3CCOCC3)C[C@H]2C1 | · | -4%[176 µM] | · | · | · | ·
O=C(COc1ccc(F)cc1)N1CCN(CCc2ccncc2)CC1 | · | -9% | · | · | · | ·
SMILES | GLS inhibitor | 12-LOX inh | PTHR1 agonist | GLP1R inv ag | GLP1R ag | Glioma ERSR ind
COc1ccc(CCN(C)Cc2cc(C(C)(C)C)c(O)c(C(C)(C)C)c2)cc1OC | · | 7.9µM* | · | · | · | ·
Cc1cc2c(C(C)C)c(O)c(O)c(C=O)c2c(O)c1-c1c(C)cc2c(C(C)C)c(O)c(O)c(C=O)c2c1O | ? | 1.1µM*! | · | · | 7% | -14%
O=c1[nH]sc2cc(F)ccc12 | 7.9µM* | 40µM* | -7% | ? | 0% | -6%
COc1cc(CCC(=O)N2CCC3(CC2)NCc2ccccc2-n2ccnc23)on1 | · | -1% | · | · | · | ·
Cc1[nH]c2ccc(C34CC5CC(CC(C5)C3)C4)cc2c1CCN | · | 32µM* | · | · | · | ·
CC[C@H]1CN2CC[C@H]1C[C@@H]2CNS(=O)(=O)c1cccc(F)c1 | · | 13%[176 µM] | · | · | · | ·
O=[S+]1([O-])NC2(CCN(Cc3ccccn3)C2)CNc2ccccc21 (centres undefined) | · | 58% | · | · | · | ·
COc1cc2c(cc1O)[C@@H]1Cc3ccc(OC)c(O)c3CN1CC2 | 14% | 3% | i | 10µM* | -4% | -3%
COc1ccc(S(=O)(=O)NC[C@H]2C[C@@H]3CCN2C[C@@H]3CN2CCC(Cc3ccccc3)CC2)cc1 | · | 20µM* | · | · | · | ·
O=C(O)c1ccc2c(c1)C1C(Cl)C(Sc3ccccc3[N+](=O)[O-])CC1C(c1cccc([N+](=O)[O-])c1)N2 (centres undefined) | -8% | · | -31% | 14% | 4% | -4%
CN1CCN(Cc2ccc3ccccc3c2)CC1 | -5% | -15% | i | -33% | -4% | -2%
Cc1cc(/C=C2\C(=O)NC(=O)N(c3ccccc3F)C2=O)c(C)n1-c1cc(C(=O)O)cc(C(=O)O)c1 | 5µM* | ? | ? | -11% | -6% | -2%
C=CCn1c(O)c(C(C)=Nc2ccc(C(=O)OCC)cc2)c(=O)[nH]c1=O | -1% | 5.6µM* | i | ? | -1% | 1%
CN(C)C1(c2nnnn2CCOC(=O)Nc2ccc(Cl)cc2)CCCCC1 | -2% | 397% | -15%[57.5 µM] | 7.1µM* | 2% | -6%
Cc1noc(C)c1COc1ccc(CC(=O)N2CCN(CC(=O)N3CCCC3)CC2)cc1 | · | -10% | · | · | · | ·
COC(=O)C1=C(c2cc3ccccc3o2)C[C@@H]2CC[C@H]1N2C(=O)NCc1ccc(F)cc1 | 2% | ? | -39% | 11µM* | 3% | -5%
COC(=O)C1=C(c2ccc(OCc3ccccc3)cc2)C[C@@H]2CC[C@H]1N2C(=O)NCc1ccc(OC)c(OC)c1 | 2% | 81% | -57% | 0% | 20% | -5%
CC(C)COP(=O)(OCC(C)C)C(Nc1ccccc1)c1ccccc1 (centres undefined) | 10% | ? | i | 11µM* | 5% | -7%
COc1ccc(S(=O)(=O)N(CC(=O)NCc2ccccc2OC)c2ccc(C)cc2)cc1 | -7% | -9% | i | 3.2µM* | · | -4%
O=C(N/N=C/c1c(O)n(C2CCCCC2)c(=S)[nH]c1=O)c1ccccc1O | 2% | ? | i | 9% | 5% | 6%

Screening results from PubChem.
